From the supplement of paper PMC8728848
The sample as a whole holds a higher share of the strongest signals than the screen did.

What was measured:
Experiment in all cases: glycan array binding signal (z-score within array); higher = stronger binding
Conditions in all cases: glycan notation: IUPAC condensed, linker removed
[1] = target: Fuc(a1-2)Gal(b1-3)GlcNAc(b1-2)Man(a1-3)[Fuc(a1-2)Gal(b1-3)GlcNAc(b1-2)Man(a1-6)]Man(b1-4)GlcNAc(b1-4)GlcNAc
Outline: (§1)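 Glycan array data were curated from 3228 arrays in the Consortium for Functional Glycomics database and kept only where the protein sequence was available. Glycan names were converted to IUPAC-condensed notation, and columns mapping to the same glycan were averaged. The binding signal is a within-array Z-score, averaged across arrays of the same protein sequence at different concentrations or buffers and across linkers. Negative Z-scores can be read as non-binding.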

[2] = target: Fuc(a1-2)Gal(b1-3)[Fuc(a1-4)]GlcNAc(b1-2)Man(a1-3)[Fuc(a1-2)Gal(b1-3)[Fuc(a1-4)]GlcNAc(b1-2)Man(a1-6)]Man(b1-4)GlcNAc(b1-4)[Fuc(a1-6)]GlcNAc(b1-4)[Fuc(a1-6)]GlcNAc
Outline: as §1

[3] = target: Fuc(a1-2)Gal(b1-4)GlcNAc(b1-2)Man(a1-3)[Fuc(a1-2)Gal(b1-4)GlcNAc(b1-2)Man(a1-6)]Man(b1-4)GlcNAc(b1-4)GlcNAc
Outline: as §1

[4] = target: Fuc(a1-2)Gal(b1-4)[Fuc(a1-3)]GlcNAc(b1-3)GalNAc
Outline: as §1

[5] = target: Fuc(a1-2)[Gal(a1-3)]Gal(b1-3)GalNAc(b1-3)Gal(a1-4)Gal(b1-4)Glc
Outline: as §1

[6] = target: Fuc(a1-2)[Gal(a1-3)]Gal(b1-3)GlcNAc(b1-2)Man(a1-3)[Fuc(a1-2)[Gal(a1-3)]Gal(b1-3)GlcNAc(b1-2)Man(a1-6)]Man(b1-4)GlcNAc(b1-4)[Fuc(a1-6)]GlcNAc
Outline: as §1

[7] = target: Fuc(a1-2)[GalNAc(a1-3)]Gal(b1-3)GalNAc(a1-3)[Fuc(a1-2)]Gal(b1-4)GlcNAc
Outline: as §1

[8] = target: Fuc(a1-2)[GalNAc(a1-3)]Gal(b1-3)GlcNAc(b1-2)Man(a1-3)[Fuc(a1-2)[GalNAc(a1-3)]Gal(b1-3)GlcNAc(b1-2)Man(a1-6)]Man(b1-4)GlcNAc(b1-4)GlcNAc
Outline: as §1

[9] = target: Fuc(a1-2)[GalNAc(a1-3)]Gal(b1-4)GlcNAc(b1-2)Man
Outline: as §1

[10] = target: Fuc(a1-2)[GalNAc(a1-3)]Gal(b1-4)GlcNAc(b1-6)GalNAc
Outline: as §1

[11] = target: Fuc(a1-3)[Gal(b1-4)]GlcNAc(b1-6)GalNAc
Outline: as §1

[12] = target: Fuc(b1-3)GlcNAc
Outline: as §1

[13] = target: Gal(a1-3)Gal
Outline: as §1

[14] = target: Gal(a1-3)Gal(b1-4)[Fuc(a1-3)]GlcNAc
Outline: as §1

[15] = target: Gal(a1-4)Gal(b1-4)GlcNAc(b1-2)Man(a1-3)[Gal(a1-4)Gal(b1-4)GlcNAc(b1-2)Man(a1-6)]Man(b1-4)GlcNAc(b1-4)GlcNAc
Outline: as §1

[16] = target: Gal(b1-3)GlcNAc(b1-3)Gal(b1-4)GlcNAc(b1-3)Gal(b1-4)GlcNAc(b1-2)[Gal(b1-3)GlcNAc(b1-3)Gal(b1-4)GlcNAc(b1-3)Gal(b1-4)GlcNAc(b1-6)]Man(a1-6)[Gal(b1-3)GlcNAc(b1-3)Gal(b1-4)GlcNAc(b1-3)Gal(b1-4)GlcNAc(b1-2)Man(a1-3)]Man(b1-4)GlcNAc(b1-4)[Fuc(a1-6)]GlcNAc
Outline: as §1

[17] = target: Gal(b1-3)GlcNAc(b1-3)GalNAc
Outline: as §1

[18] = target: Gal(b1-3)[Neu5Ac(a2-6)]GlcNAc(b1-4)Gal(b1-4)Glc
Outline: as §1

[19] = target: Gal(b1-4)Gal
Outline: as §1

[20] = target: Gal(b1-4)GlcNAc(b1-2)Man(a1-3)[Gal(b1-4)GlcNAc(b1-2)Man(a1-6)]Man(b1-4)GlcNAc(b1-4)[Fuc(a1-6)]GlcNAc
Outline: as §1

[21] = target: Gal(b1-4)GlcNAc(b1-2)[Gal(b1-4)GlcNAc(b1-4)]Man(a1-3)[GlcNAc(b1-4)][Gal(b1-4)GlcNAc(b1-2)[Gal(b1-4)GlcNAc(b1-6)]Man(a1-6)]Man(b1-4)GlcNAc(b1-4)GlcNAc
Outline: as §1

[22] = target: Gal(b1-4)GlcNAc(b1-3)Gal(b1-3)GlcNAc
Outline: as §1

[23] = target: Gal(b1-4)GlcNAc(b1-3)Gal(b1-4)GlcNAc(b1-2)Man(a1-3)[Gal(b1-4)GlcNAc(b1-3)Gal(b1-4)GlcNAc(b1-2)Man(a1-6)]Man(b1-4)GlcNAc(b1-4)[Fuc(a1-6)]GlcNAc
Outline: as §1

[24] = target: Gal(b1-4)GlcNAc(b1-3)Gal(b1-4)GlcNAc(b1-2)[Gal(b1-4)GlcNAc(b1-3)Gal(b1-4)GlcNAc(b1-6)]Man(a1-6)[Gal(b1-4)GlcNAc(b1-3)Gal(b1-4)GlcNAc(b1-2)Man(a1-3)]Man(b1-4)GlcNAc(b1-4)GlcNAc
Outline: as §1

[25] = target: Gal(b1-4)GlcNAc(b1-3)Gal(b1-4)GlcNAc(b1-2)[Gal(b1-4)GlcNAc(b1-3)Gal(b1-4)GlcNAc(b1-6)]Man(a1-6)[Gal(b1-4)GlcNAc(b1-3)Gal(b1-4)GlcNAc(b1-2)Man(a1-3)]Man(b1-4)GlcNAc(b1-4)[Fuc(a1-6)]GlcNAc
Outline: as §1

[26] = target: Gal(b1-4)GlcNAc(b1-3)Gal(b1-4)GlcNAc(b1-3)Gal(b1-4)GlcNAc(b1-3)Gal(b1-4)GlcNAc(b1-2)Man(a1-3)[Gal(b1-4)GlcNAc(b1-3)Gal(b1-4)GlcNAc(b1-3)Gal(b1-4)GlcNAc(b1-3)Gal(b1-4)GlcNAc(b1-2)Man(a1-6)]Man(b1-4)GlcNAc(b1-4)GlcNAc
Outline: as §1

[27] = target: Gal(b1-4)GlcNAc(b1-3)[GlcNAc(b1-6)]Gal(b1-4)GlcNAc
Outline: as §1

[28] = target: Gal3S(b1-3)[Fuc(a1-4)]GlcNAc
Outline: as §1

[29] = target: Gal6S(b1-3)GlcNAc6S
Outline: as §1

[30] = target: Gal6S(b1-4)GlcNAc
Outline: as §1

[31] = target: GalNAc(b1-4)GlcNAc(b1-2)Man(a1-3)[GalNAc(b1-4)GlcNAc(b1-2)Man(a1-6)]Man(b1-4)GlcNAc(b1-4)GlcNAc
Outline: as §1

[32] = target: GalNAc3S(b1-4)GlcNAc
Outline: as §1

[33] = target: GlcNAc(b1-2)Man(a1-3)[GlcNAc(b1-2)Man(a1-6)]Man(b1-4)GlcNAc(b1-4)GlcNAc
Outline: as §1

[34] = target: GlcNAc(b1-3)Gal(b1-4)GlcNAc(b1-3)Gal(b1-4)GlcNAc(b1-3)Gal(b1-4)GlcNAc(b1-2)Man(a1-3)[GlcNAc(b1-3)Gal(b1-4)GlcNAc(b1-3)Gal(b1-4)GlcNAc(b1-3)Gal(b1-4)GlcNAc(b1-2)Man(a1-6)]Man(b1-4)GlcNAc(b1-4)GlcNAc
Outline: as §1

[35] = target: GlcNAc(b1-3)[GlcNAc(b1-6)]GalNAc
Outline: as §1

[36] = target: GlcNAc(b1-4)GlcNAc(b1-4)GlcNAc(b1-4)GlcNAc(b1-4)GlcNAc
Outline: as §1

[37] = target: Man(a1-2)Man(a1-3)[Man(a1-2)Man(a1-6)]Man
Outline: as §1

[38] = target: Man(a1-2)Man(a1-3)[Man(a1-6)]Man(a1-6)[Man(a1-2)Man(a1-3)]Man(b1-4)GlcNAc(b1-4)GlcNAc
Outline: as §1

[39] = target: Neu5Ac(a2-3)Gal(b1-4)GlcNAc(b1-2)Man(a1-3)[GlcNAc(b1-4)][Neu5Ac(a2-3)Gal(b1-4)GlcNAc(b1-2)Man(a1-6)]Man(b1-4)GlcNAc(b1-4)GlcNAc
Outline: as §1

[40] = target: Neu5Ac(a2-3)Gal(b1-4)GlcNAc(b1-2)Man(a1-3)[Neu5Ac(a2-6)Gal(b1-4)GlcNAc(b1-2)Man(a1-6)]Man(b1-4)GlcNAc(b1-4)GlcNAc
Outline: as §1

[41] = target: Neu5Ac(a2-3)Gal(b1-4)GlcNAc(b1-3)[Neu5Ac(a2-3)Gal(b1-4)GlcNAc(b1-6)]GalNAc
Outline: as §1

[42] = target: Neu5Ac(a2-3)Gal(b1-4)[Fuc(a1-3)]GlcNAc(b1-3)Gal(b1-4)GlcNAc
Outline: as §1

[43] = target: Neu5Ac(a2-6)Gal(b1-4)Glc
Outline: as §1

[44] = target: Neu5Ac(a2-6)GalNAc(b1-4)GlcNAc6S
Outline: as §1

[45] = target: Neu5Ac(a2-8)Neu5Ac(a2-8)Neu5Ac(a2-3)Gal(b1-4)Glc
Outline: as §1

[46] = target: Neu5Ac(a2-8)Neu5Gc(a2-3)Gal(b1-4)GlcNAc
Outline: as §1

[47] = target: Neu5Gc(a2-8)Neu5Ac(a2-3)Gal(b1-4)GlcNAc
Outline: as §1

[48] = target: Neu5Gc(a2-8)Neu5Gc(a2-3)Gal(b1-4)GlcNAc(b1-3)Gal(b1-4)GlcNAc
Outline: as §1

B1: PX14375l-pdi-526-25-526 (Parabacteroides distasonis) (protein)
chain: DEEPKSTLTDVAYYKTQSQMESNVNYLYRTGAIGSYVDFGSAYIGPFASIQEELTGYFSNSYEGQEIVCRYTRELTRQQNTMQLASKMDKVWDDCYRGINVANGAIKHMPEVPMDQATADRLTAEAKFFRAFNYFYLVKTFGAVPFYTDPYELAENMELPRTETSTIYNQIESDLKDAMNVLPEATFAANGHRITKYVAAMTLTDVYMYQHKYAEAAETVRIVVNSNHKLTTNDDLAMNSAFNKLRSTDDLDEAIYAYEYDNQISPSNWLPTYAFDGDASSNGLFGTYAITQKVHGPNDRYLNIYESNDLRRQPNQFYHWTYTNPKTGKVWNSVGNAACCWYYYDEDALLTTGRGTKDWNVYRYAEALLDAAESIAQSTGVTAEAAGYLAQVKARANMEGKTAAEIASSLQSMGKQAFIEECWTERLRELPLEFKMWDMCVRTGMFPNISETTPGQVTYIPLVGAKNASGATIKESDLLWPLSVNEIQRNPSLTQNEGYSAK
glycan array binding signal (z-score) [1]: -0.052
glycan array binding signal (z-score) [2]: 0.236
glycan array binding signal (z-score) [3]: 3.23
glycan array binding signal (z-score) [4]: 3.32
glycan array binding signal (z-score) [5]: -0.21
glycan array binding signal (z-score) [6]: 0.373
glycan array binding signal (z-score) [7]: -0.255
glycan array binding signal (z-score) [8]: 2.42
glycan array binding signal (z-score) [9]: -0.233
glycan array binding signal (z-score) [10]: -0.22
glycan array binding signal (z-score) [11]: 2.66
glycan array binding signal (z-score) [12]: -0.225
glycan array binding signal (z-score) [13]: -0.181
glycan array binding signal (z-score) [14]: -0.3
glycan array binding signal (z-score) [15]: 1.19
glycan array binding signal (z-score) [16]: 8.4
glycan array binding signal (z-score) [17]: -0.323
glycan array binding signal (z-score) [18]: -0.125
glycan array binding signal (z-score) [19]: -0.301
glycan array binding signal (z-score) [20]: 0.272
glycan array binding signal (z-score) [21]: 3.87
glycan array binding signal (z-score) [22]: -0.16
glycan array binding signal (z-score) [23]: 4.03
glycan array binding signal (z-score) [24]: 4.11
glycan array binding signal (z-score) [25]: 0.091
glycan array binding signal (z-score) [26]: 16.7
glycan array binding signal (z-score) [27]: -0.154
glycan array binding signal (z-score) [28]: -0.094
glycan array binding signal (z-score) [29]: 9.53
glycan array binding signal (z-score) [30]: -0.026
glycan array binding signal (z-score) [31]: -0.068
glycan array binding signal (z-score) [32]: -0.071
glycan array binding signal (z-score) [33]: -0.225
glycan array binding signal (z-score) [34]: -0.168
glycan array binding signal (z-score) [35]: -0.1
glycan array binding signal (z-score) [36]: -0.095
glycan array binding signal (z-score) [37]: -0.022
glycan array binding signal (z-score) [38]: -0.236
glycan array binding signal (z-score) [39]: -0.214
glycan array binding signal (z-score) [40]: -0.134
glycan array binding signal (z-score) [41]: -0.205
glycan array binding signal (z-score) [42]: 0.129
glycan array binding signal (z-score) [43]: 0.019
glycan array binding signal (z-score) [44]: 0.114
glycan array binding signal (z-score) [45]: -0.12
glycan array binding signal (z-score) [46]: 2.74
glycan array binding signal (z-score) [47]: -0.206
glycan array binding signal (z-score) [48]: -0.201
